TbPYK inhibitor – T. brucei pyruvate kinase inhibition | Q57TT1 | TbPYK enzyme, Kinase-Glo Plus ATP luminescence, 45 min | Potency, µM (series often up to 76.8 µM), without a hit: at the top dose activity, negative = inhibition, hits mostly inhibitors | hit rate 0.12% among 410,000 | AID 624173; further: nearly all actives have a fitted effect of over 50% in size
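Enzyme and substrate buffer are dispensed first and compound is pin-transferred. ADP at 130 uM final then starts the reaction, which runs 45 min at room temperature. Detection reagent is added for 10 min before luminescence is imaged.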
LmPK inhibitor – blocks Leishmania mexicana pyruvate kinase activity; Potency, µM (highest dose often 57.5 µM), for the others: top-dose activity change, negative = inhibition, actives largely listed as inhibitors; hit rate 0.37% among 290,000; purified LmPK, Kinase-Glo ATP luminescence, 1 h; Q27686
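qHTS format; LmPK 0.1 nM; substrates PEP 0.5 mM and ADP 0.1 mM. One-hour room-temperature incubation, then coupled luciferase luminescence; 0.5 nM enzyme wells mark activation.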
Giardia FBPA inh – inhibitors of Giardia lamblia fructose-1,6-bisphosphate aldolase; A8B2U2; purified Giardia FBPA; Potency, µM (series often up to 59.6 µM), inactives show at the highest dose activity, negative = inhibition, most hits filed as inhibitors; hit rate 0.71% among 290,000; AID 2451; further: nearly all actives have a fitted effect of over 55% in size
Target sequence (A8B2U2 whole entry, looked up): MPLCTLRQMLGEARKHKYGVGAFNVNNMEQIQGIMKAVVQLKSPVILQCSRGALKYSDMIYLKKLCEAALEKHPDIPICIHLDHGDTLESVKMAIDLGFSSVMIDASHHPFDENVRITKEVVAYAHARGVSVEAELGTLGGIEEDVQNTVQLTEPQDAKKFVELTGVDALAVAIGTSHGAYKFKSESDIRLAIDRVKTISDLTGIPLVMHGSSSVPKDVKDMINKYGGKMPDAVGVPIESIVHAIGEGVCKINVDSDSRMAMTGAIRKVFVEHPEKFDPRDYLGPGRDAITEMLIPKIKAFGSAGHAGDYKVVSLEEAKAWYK
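Giardia FBPA (40 nM reagent) was preincubated 10 min at RT with compound (up to 57.5 uM final), then substrate plus GAPDH/TPI/NAD/arsenate coupling system with diaphorase/resazurin was added; resorufin fluorescence (525/598 nm) was read after 20 min.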
Sm TGR block – blocks Schistosoma mansoni thioredoxin glutathione reductase; hit rate 3% among 360,000; purified TGR, DTNB reduction, TNB absorbance 405 nm; Potency, µM (titrated, usually from 114 µM), inactives show at the highest dose activity change, negative = inhibition, hits mostly inhibitors; Q962Y6; further: nearly all actives have a fitted effect of over 60% in size
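TGR 20 nM + NADPH 100 uM (dispensed conc.), cpd preinc 15 min RT; start with NADPH (500 uM addition) then DTNB (15 mM addition). Kinetic TNB absorbance, 405 nm filter. Four-parameter Hill fit across titration.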
RE007 growth inh – less growth of the S. pombe RE007 Vpr strain; hit rate 0.21% among 360,000; Potency, µM (series often up to 92.2 µM), for the others: at the highest dose activity change, negative = less growth, usual class: inhibitors; S. pombe RE007 Vpr strain, BacTiter-Glo ATP luminescence, 24 h; active means well fitted falling curve with a large enough effect; inconclusive means small, poorly fitted or top-dose-only effect; inactive means no such curve, though single readings can be large or run the other way; further: nearly all actives have a fitted effect of over 50% in size
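Fission yeast RE007 carrying one integrated HIV-1 vpr copy, seeded at OD 0.01 in PMG+AL medium with 23 nL pinned compound. Grown 24 h at 30 degrees; viability read by BacTiter-Glo luminescence after 5 min.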
* marks the source's active call; other numbers are inactive results; ? = inconclusive; . = no result given; [ ] = dose if it differs, or a comment. In the library only some 3.3% were active in any assay of this set; here they are far more common. Unless noted, the call rests on the fitted dose curve; in most records, active means well fitted curve in the direction sought with a large enough effect; inconclusive means small, poorly fitted or top-dose-only effect, or another doubt; inactive means no such curve, though single readings can be large; an effect the other way counts as inactive or inconclusive. On the % scale 0 is the no-effect control and ±100 the full control effect; potency means the concentration at half of the fitted maximal effect.

SMILES	TbPYK inhibitor	LmPK inhibitor	Giardia FBPA inh	Sm TGR block	RE007 growth inh
COc1ccc(-c2nc3c(c(SCC(=O)N4CCOCC4)n2)Cc2c(CO)cnc(C)c2O3)cc1	-6%	-4%	-12%	-18%	8%
O=C(OCc1nnc(-c2ccc([N+](=O)[O-])cc2)o1)C1CC(=O)N(CCc2ccccc2)C1 (stereo unspecified)	-16%	.	.	89µM*	3%
O=C(CN1C(=O)NC2(CCc3ccccc3C2)C1=O)NCC(F)(F)F (stereo unspecified)	3%	0%	3%	11%	1%
O=C(CCCC(=O)c1ccccc1)Nc1ccc(F)cc1	6%	2%	-4%	6%	1%
CC1=Nc2ccccc2N=C(NC(=O)CSC(=S)N2CCCCC2)C1c1ccccc1 (stereo unspecified)	0%	6%	-9%	22%	-7%
COC(=O)c1c(-c2cccc(OC)c2)csc1N	-17%	-2%	-21%	-14%	9%
COc1ccccc1/C=N/Nc1nccnc1Cl	-5%	16µM*	-17%	-13%	-21%
CCOC(=O)C1CCN(Cc2ccc(OC)c(OCc3ccccc3)c2)CC1	-6%	-7%	?	0%	-26%
CCOC(=O)C1=C(C)NC(=O)/C1=C\N(C)C	-4%	-4%	-15%	20µM*	12%
Cc1cccc(-n2c(-c3ccco3)n[nH]c2=S)c1	?	18µM*	-4%	0%	0%
COC(=O)c1ccccc1NC(=O)c1nc(S(=O)(=O)Cc2ccccc2)ncc1Cl	3%	-4%	.	2.8µM*	0%
COc1ccccc1C(CCN(Cc1ccccc1)C(C)=O)c1ccco1 (stereo unspecified)	-3%	-14%	13%	18µM*	15%
COc1ccc(-c2c3c(=O)n(C)c(=O)n(C)c3cn2Cc2ccccn2)cc1	-4%	4%	-21%	28µM*	15%
COc1ccc(C(=O)NCC(c2ccco2)S(=O)(=O)c2ccc(F)cc2)cc1 (stereo unspecified)	-6%	.	.	-12%	.
O=C(C1=C[C@H](c2ccc3c(c2)OCO3)C[C@H](OCCCCO)O1)N1CCOCC1	-1%	5%	9%	?	1%
COc1ccc(NC(=O)c2c(NCc3cccs3)sc3c2CCCCC3)c(OC)c1	?	.	.	5.6µM*	.
COc1ccc(C2C(C#N)=C(N)Oc3n[nH]c(C)c32)cc1CSc1ccccn1 (stereo unspecified)	1%	2%	-15%	-12%	-12%
Cc1ccc(N(CC(=O)NCC2CCCO2)C(=O)CCC(=O)Nc2ccccn2)cc1C (stereo unspecified)	0%	-2%	1%	79µM*	-14%
CC(=O)N1c2ccccc2[C@@H](C)[C@@H]1C	-9%	.	.	-2%	-9%
C#CCNC(=O)C1=C[C@H](c2ccccc2)[C@@H](CCCO)[C@H](OCC)O1	2%	2%	1%	20µM*	-3%
NS(=O)(=O)c1ccc(NC(=O)c2ccc(Cl)c(S(=O)(=O)NCc3ccco3)c2)cc1	-7%	.	.	?	-5%
Cc1cc(C(=O)NCc2cccs2)no1	-2%	2%	0%	-1%	3%
Cc1ccc(N2CCN(C(=O)c3c(C)oc4ncn(CC(C)C)c(=O)c34)CC2)c(C)c1	-1%	.	.	5%	.
Cc1ccc(C(=O)CC2(O)C(=O)N(Cc3ccccc3Cl)c3ccccc32)o1 (stereo unspecified)	-9%	2%	10%	-13%	6%
COC(=O)c1ccccc1NC(=O)COC(=O)c1ccco1	6%	1%	-3%	-22%	4%
SMILES	TbPYK inhibitor	LmPK inhibitor	Giardia FBPA inh	Sm TGR block	RE007 growth inh
CCCCn1c(=O)c2ccccc2n2c(=S)[nH]nc12	?	-18%	-9%	-4%	0%
CCn1cnc2c(Nc3cccc(Cl)c3)nc(C#N)nc21	1%	.	.	-23%	.
O=C(Nc1cccc(C(F)(F)F)c1)c1cc2nc(-c3ccco3)cc(C(F)(F)Cl)n2n1	2%	.	.	4%	.
CC(=O)Nc1ccc(NC(=O)c2nc(S(=O)(=O)Cc3ccccc3)ncc2Cl)cc1	-12%	-9%	.	5µM*	-1%
C1CC(CN2CCOCC2)CN(c2nc3nonc3nc2N2CCSCC2)C1 (stereo unspecified)	-1%	-4%	7%	?	7%
O=C(CC(NC(=O)c1ccccc1Cl)c1ccccc1)NC1=NCCS1 (stereo unspecified)	-5%	-2%	-5%	6%	-19%
O=C(/C=C/c1ccco1)NC(=S)Nc1cccc(C(=O)O)c1	-22%	10%	?	4.5µM*	2%
O=C1/C(=C/c2ccccc2)CCC1C1CCCC1 (stereo unspecified)	1%	-10%	1%	6%	-6%
Cc1ccc(C)c(NC(=O)CSc2ccc(-c3ccco3)nn2)c1	1%	-5%	-5%	13µM*	22%
Cc1ccc(S(=O)(=O)c2ccc(Cl)cc2)cc1S(=O)(=O)NC(C)C(=O)O (stereo unspecified)	-8%	3%	9%	-16%	22%
CCn1nnnc1-c1ccc(OC)c(S(=O)(=O)Nc2ccc(S(N)(=O)=O)cc2)c1	-1%	1%	-7%	0%	-1%
CCOc1ccc(NC(=S)NC(=O)/C=C/c2ccco2)cc1	-8%	1%	-4%	22µM*	-7%
CN(Cc1ccco1)C(=O)CN1C(=O)NC(c2ccccc2)(c2ccccc2)C1=O	-13%	.	.	35µM*	-7%
CCn1cc(Br)c(C(=O)N2CCN(c3ccccc3)CC2)n1	14%	6%	-8%	-9%	-2%
CC(=O)c1cccc(NC(=S)NC2CC2)c1	-5%	-4%	-10%	40µM*	26%
CN(Cc1cnccn1)Cc1nc(Cc2ccccc2Cl)no1	1%	5%	-1%	3%	-14%
CN=c1scc(C)n1/N=C/c1ccc2c(c1)OCO2	2%	16µM*	-1%	-21%	?
CC(=O)n1cc([C@H]2C=C(C(=O)Nc3ccccc3)O[C@@H](OCc3ccc(CO)cc3)C2)c2ccccc21	-1%	3%	-12%	-16%	-14%
CCc1ccc2[nH]c(=O)c(CN(Cc3ccccc3OC)Cc3nnnn3Cc3ccco3)cc2c1	-8%	5%	-2%	?	0%
CC(C)=CCC/C(C)=C/CC/C(C)=C/CC/C(C)=C/CC1=C(C)C(=O)c2ccccc2C1=O	3%	-5%	?	32µM*	-5%[18.4 µM]
CCOc1ccc(N2C(=O)C(Cl)=C(Nc3ccccc3O)C2=O)cc1	-7%	1%	-10%	18µM*	?
COC(=O)c1sc(Nc2ccccc2)nc1C	-7%	-2%	0%	0%	-9%
COC(=O)c1ccc(NC(=O)Nc2cccc(F)c2)cc1	-6%	1%	-2%	20%	-4%
CC(C)N(CC#CC(O)(c1ccccc1)c1ccccc1)C(C)C	6%	4%	-7%	40µM*	-9%

Assay outcomes from PubChem.
